Screens deposited in PubChem BioAssay by NMMLSC.
The list is not random: actives were taken first. Their share in the collection is about 0.91%.
S aureus QS inh: S. aureus quorum sensing inhibition. inhibition, % at 2 µM. 0.3% of 24,000 active. S. aureus RN6390 RNAIII-GFP reporter, AIP-induced, flow cytometry 3 h;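 active = share of bacteria positive for the green fluorescent reporter and its mean brightness both inhibited by 50% or more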;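 also: 0% = AIP-stimulated control and 100% = unstimulated bacteria without AIP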
Prostate diff: activators of LNCaP prostate cell differentiation | 0.56% of 24,000 active | flow cytometry side scatter, 4 d | side scatter shift, % at 10 µM;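 active = side scatter shift above 30%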;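 also: androgen-responsive LNCaP prostate cancer cells in charcoal-stripped serum medium; percent of cells past a gate set so DMSO wells show 10% shift; higher shift means more granular cells and more differentiation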
Proteasome disasm: blocks ATP-dependent breakdown of the yeast 26S proteasome. anti-FLAG beads, GFP-proteasome disassembly, flow cytometry. inhibition of disassembly, % (no concentration beside the values). 0.2% of 24,000 active;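 active = inhibition of disassembly above about 33%, limit read from the data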;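 also: plate controls were ATP control with full disassembly for no effect and ATP-gamma-S intact proteasomes for full effect; higher percent means more bead fluorescence retained so stronger block of disassembly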
Numbers without * were called inactive; ! = not active in a repeat.

SMILES	S aureus QS inh	Prostate diff	Proteasome disasm
Cc1sc2nc3c(C(=O)N4CCN(c5ncccn5)CC4)cccn3c(=O)c2c1C	-2	9	1
CN(CC(O)COc1ccc(OCC(O)CN(C)C2CCCCC2)cc1)C1CCCCC1 (stereo unspecified)	-4	37*	0
COC(=O)Nc1sccc1C(=O)Nc1sccc1C(=O)OC	-2	32*	6
CC(=O)Nc1cc(C(=O)O)ccc1S(=O)(=O)c1ccc(C)cc1	-2	2	1
COc1ccc(CNC(=O)CS(=O)Cc2nc(-c3ccccc3C)oc2C)cc1 (stereo unspecified)	0	18	6
Cc1cccc(NC(=O)c2sc3nc(-c4ccc(F)cc4)cn3c2C)n1	11	26	75*
CCOc1cc2c(cc1OCC)C(c1cc(OC)c(O)c(OC)c1)NCC2 (stereo unspecified)	-6	5	2
CCOC(=O)N1CCC(Nc2nc3ccccc3n3nnnc23)CC1	1	9	4
CCn1c(=O)cc(SCC(=O)NCCCN2CCN(c3ccccc3F)CC2)c2ccccc21	4	49*	-3
CCS(=O)(=O)NCCc1cc2c(OC)ccc(OC)c2[nH]c1=O	0	7	-1
COc1ccc2cc3cc(C(=O)Nc4ccccc4N4CCN(C)CC4)oc3nc2c1	1	62*	-1
Cc1cc(NC(=O)CC(C)(C)C)nc2c1c(=O)oc1ccccc12	72*!	6	9
CC1(C)S[C@@H]2[C@H](NC(=O)C(C(=O)O)c3ccccc3)C(=O)N2[C@H]1C(=O)O (stereo partly specified)	-4	2	0
